Reference: PubChem BioAssay
Where “and” joins values, the source holds several entries; their conditions need not be identical. Equal entries are not always repeated. Calls of active or inactive are those of the source.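 The calls were made as follows, unless noted: active = inhibition at or above 50% relative to wild type and mutant plate controls; inactive = inhibition below 50%.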

Experiments:
[1] = inhibitors of TNFa-induced NFkB p65 translocation, primary screen, imaging, HUVEC, MLSMR starter and 10KST1 sets (AID 438;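 active = inhibition above 20% together with a positive visual image hit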;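 also: compound added about 3h40 before a 20 min TNFalpha stimulation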;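 as to inhibition: signal is the nuclear over cytoplasmic p65 intensity ratio per well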); conditions: HUVEC TNFa-induced p65 nuclear translocation; cell count: measured here: nuclei count (cytotoxicity indicator), at 2.08 µM unless noted; inhibition: at 2 µM, stronger effect = higher value unless noted
[2] = inhibitors of mutant huntingtin aggregation, primary screen, imaging, exon1htt(103Q)mCFP cells, high-content imaging (AID 483;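 active = visual image review flags a hit and inhibition of aggregation exceeds 20%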;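 also: compound exposure lasted 3 days before fixation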;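 as to nuclei count: percent of the per-plate median nuclei count of sample wells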); conditions: exon1htt(103Q)mCFP cell line, aggregate imaging, at 2 µM; inhibition of aggregation: stronger effect = higher value; nuclei count: measured here: cell count, toxicity
[3] = inhibitors of E-selectin induction by TNFa, primary screen, imaging, HUVEC, immunofluorescence, MLSMR starter and 10KST1 sets (AID 487;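 active = visually confirmed hit in the image check and inhibition above 20%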;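 as to inhibition: signal is fraction of cell area covered by stained E-selectin grains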;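 as to nuclei count: 100% = median nuclei count of all wells on the same plate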); conditions: HUVEC TNFalpha-induced E-selectin immunofluorescence imaging, at 2 µM; inhibition: stronger effect = higher value; nuclei count: measured here: cell number, toxicity
[4] = DUSP6 inhibitors restoring Erk phosphorylation by chemical complementation, primary imaging in DUSP6-transfected HeLa (AID 609;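 active = compounds giving at least 50% inhibition in the cell-based MKP-3 phosphatase rescue imaging test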;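 as to inhibition: phospho-Erk level distribution per well compared with pooled transfected vehicle control wells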); conditions: HeLa MKP-3 transfected, phospho-Erk imaging KS statistic, at 10 µM
[5] = biological target: Dual specificity protein phosphatase 6 (Homo sapiens) (UniProt Q16828); assay: as above; conditions: HeLa MKP-3 transfected, phospho-Erk imaging KS statistic, at 10 µM, stronger effect = higher value
[6] = biological target: Voltage-gated potassium channel subunit beta-2 (Rattus norvegicus) (UniProt P62483); assay: KvBeta enzyme negative modulators, primary screen, biochemical, NADPH fluorescence (AID 622;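 active = fluorescence slope higher than the sample average by over 3 SD, cut at about -0.22 in these data, passing the limit was not always enough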;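 also: slope of raw intensity against log time taken from 70 to 1610 s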); conditions: recombinant KvBeta, 4-cyanobenzaldehyde reduction, at 10 µM, stronger effect = higher value
[7] = biological target: Voltage-gated potassium channel subunit beta-2 (Rattus norvegicus) (UniProt P62483); assay: KvBeta positive modulators, primary screen, biochemical, NADPH fluorescence (AID 623;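 active = NADPH fluorescence slope more negative than the mean of all samples by about 3 SD, 99.7% confidence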;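 also: fluorescence intensity change per second fitted from 20 to 320 s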); conditions: Recombinant KvBeta, NADPH fluorescence decrease slope, 10 min; at 10 µM; stronger effect = lower value
[8] = biological target: Alpha-2C adrenergic receptor (Homo sapiens) (UniProt P18825); assay: modulators of alpha2C/GIRK thallium flux, primary screen, cell-based, HEK293 alpha2C/GIRK1/2 (AID 624;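 active = fluorescence slope after compound addition differing from the mean of all screened samples at 99.7% confidence, in either direction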;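 also: slope of fluorescence ratio to pre-addition baseline per second over 15 to 24 s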); conditions: thallium flux BTC fluorescence, at 10 µM, actives lie on both sides
[9] = inhibitors of larval lipid processing in zebrafish, primary screen, whole organism, PED6 fluorescence, gall bladder and intestine (AID 686;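 active = a full or partial loss of lipid-probe fluorescence in the fish gall bladder, intestine or both, judged by eye; inactive = no fluorescence loss, or compound toxic to the fish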;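 also: larvae 5 to 7 days old with five fish per well; signal comes from phospholipase A2 cleavage of quenched PED6 carried via bile; overnight exposure to compound and PED6 before scoring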); conditions: Zebrafish larvae PED6 lipid processing, fluorescence scoring
[10] = inhibitors of Chlamydomonas gravitaxis, primary screen, whole organism, Chlamydomonas reinhardtii, WT vs cilia-less mutant, absorbance, 96-well (AID 463189); conditions: OD600 absorbance, 2 days, at 10 µM, stronger effect = higher value;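 also: 0% = wild type cc124 cells in DMSO and 100% = ciliumless bld1 mutant cells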
[11] = inhibitors of Sendai virus-induced IRF3 signaling, primary screen, TLR/RLR signaling modifier project, cell-based, Sendai virus stimulus, luciferase, 10K MLSCN set (AID 602276;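 active = inhibition at or above 50% at 10 µM; inactive = inhibition below 50%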;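 also: firefly luciferase from ISG56 promoter only with Renilla not read in this screen; 0% = Sendai virus plus DMSO and 100% = medium plus DMSO without virus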); conditions: HEK293 RL24 IRF3 luciferase reporter, at 10 µM, stronger effect = higher value
[12] = inhibitors of poly I:C-induced TLR3 signaling, primary screen, cell-based, poly I:C stimulus, luciferase, 10K MLSCN set (AID 602277;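 active = inhibition of the reporter signal at or above 50%; inactive = inhibition below 50%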); conditions: HEK293-TLR3 RL24 IRF3 luciferase reporter, at 10 µM, stronger effect = higher value
[13] = measured here: cell density z-score
[14] = measured here: nuclear c-Myc green intensity z-score
[15] = measured here: nuclear pErk red intensity z-score, stronger effect = higher value

Sequence of Alpha-2C adrenergic receptor (Homo sapiens) (P18825 whole entry, looked up): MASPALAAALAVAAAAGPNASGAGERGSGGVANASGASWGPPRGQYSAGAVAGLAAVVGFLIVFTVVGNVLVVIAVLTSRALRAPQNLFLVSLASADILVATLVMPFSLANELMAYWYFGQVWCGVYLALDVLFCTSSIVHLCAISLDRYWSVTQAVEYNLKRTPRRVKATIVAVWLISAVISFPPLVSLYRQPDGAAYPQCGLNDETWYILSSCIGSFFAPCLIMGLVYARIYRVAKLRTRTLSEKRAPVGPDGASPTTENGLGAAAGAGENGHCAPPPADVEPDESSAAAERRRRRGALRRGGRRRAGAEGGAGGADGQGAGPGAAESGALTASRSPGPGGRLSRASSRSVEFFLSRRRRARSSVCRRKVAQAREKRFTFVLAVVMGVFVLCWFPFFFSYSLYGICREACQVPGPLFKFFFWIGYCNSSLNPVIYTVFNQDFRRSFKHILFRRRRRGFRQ
Sequence of Voltage-gated potassium channel subunit beta-2 (Rattus norvegicus) (P62483 whole entry, looked up): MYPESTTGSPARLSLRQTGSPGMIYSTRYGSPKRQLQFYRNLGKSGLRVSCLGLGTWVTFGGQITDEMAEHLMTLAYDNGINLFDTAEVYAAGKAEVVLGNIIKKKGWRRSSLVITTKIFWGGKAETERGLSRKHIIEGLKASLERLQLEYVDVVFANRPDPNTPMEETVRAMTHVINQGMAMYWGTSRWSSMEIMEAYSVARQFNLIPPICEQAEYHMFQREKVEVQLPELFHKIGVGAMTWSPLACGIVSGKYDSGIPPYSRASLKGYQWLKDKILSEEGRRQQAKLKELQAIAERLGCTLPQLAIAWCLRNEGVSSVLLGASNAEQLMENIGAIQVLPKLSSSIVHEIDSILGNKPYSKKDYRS
Sequence of Dual specificity protein phosphatase 6 (Homo sapiens) (Q16828 whole entry, looked up): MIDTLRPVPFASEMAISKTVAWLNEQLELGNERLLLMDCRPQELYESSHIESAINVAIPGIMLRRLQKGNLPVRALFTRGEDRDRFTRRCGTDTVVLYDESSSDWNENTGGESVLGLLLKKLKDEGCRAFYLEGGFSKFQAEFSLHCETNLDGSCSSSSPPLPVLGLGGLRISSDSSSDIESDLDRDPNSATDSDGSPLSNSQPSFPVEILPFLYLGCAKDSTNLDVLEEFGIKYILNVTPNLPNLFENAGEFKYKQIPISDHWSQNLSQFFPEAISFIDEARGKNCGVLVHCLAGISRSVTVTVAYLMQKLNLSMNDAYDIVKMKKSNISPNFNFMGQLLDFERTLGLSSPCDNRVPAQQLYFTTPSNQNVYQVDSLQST

In the case of `CC(=O)[C@H]1CC[C@H]2[C@@H]3CC[C@H]4C[C@H](O)CC[C@]4(C)[C@H]3C(=O)C[C@]12C`, the cell count [1] is reported as 549, the inhibition [1] is reported as -11.5% (inactive) and the inhibition of aggregation [2] is reported as 17.3% (inactive). The nuclei count [2] was 94.7%, the inhibition [3] was -98.9% (inactive) and the nuclei count [3] was 100%. For the same compound, the z-score [4, 13] was -1.19, the z-score [4, 14] was -0.45 and the z-score [4, 15] was 1.1. For the same compound, the inhibition [5] was -6.41% (inactive), the fluorescence slope [6] was -0.534 (inactive) and the NADPH fluorescence slope [7] was -4.5e-05 (inactive). For the same compound, the slope [8] was 0.00562 (inactive), the outcome [9] was “inactive” and the inhibition [10] was 5.76% (inactive) and -1.15% (inactive). For the same compound, the inhibition [11] was 10.2% (inactive) and the inhibition [12] was 20.7% (inactive).
For `CCOC(=O)c1cc2c(cn1)[nH]c1ccccc12`, the cell count [1] was 594, the inhibition [1] was -2.5% (inactive) and the inhibition of aggregation [2] was 2% (inactive). The nuclei count [2] was 102%, the inhibition [3] was -12.8% (inactive) and the nuclei count [3] was 110%. For the same compound, the z-score [4, 13] was -0.332, the z-score [4, 14] was -1.06 and the z-score [4, 15] was -1.1. For the same compound, the inhibition [5] was 1.48% (inactive), the fluorescence slope [6] was -0.368 (inactive) and the NADPH fluorescence slope [7] was 7.4e-07 (inactive). For the same compound, the slope [8] was 0.00544 (inactive), the outcome [9] was “inactive” and the inhibition [10] was -6.97% (inactive). For the same compound, the inhibition [11] was -4.33% (inactive) and the inhibition [12] was -27.3% (inactive).
In the case of `Cc1ccc2c(c1)[C@@H]1CN(C)CC[C@@H]1N2C(=O)Nc1cccc(C(F)(F)F)c1`, the cell count [1] is reported as 378, the inhibition [1] is reported as -9.8% (inactive) and the inhibition of aggregation [2] is reported as -11.2% (inactive). The nuclei count [2] was 94.1%, the inhibition [3] was -93.8% (inactive) and the nuclei count [3] was 95.7%. It also gave a z-score [4, 13] of 1.48, a z-score [4, 14] of 0.568 and a z-score [4, 15] of 0.647. The inhibition [5] was -4.78% (inactive), the fluorescence slope [6] was -0.508 (inactive) and the NADPH fluorescence slope [7] was -0.000528 (active). The slope [8] was 0.0079 (inactive), the inhibition [10] was 4.34% (inactive) and the inhibition [11] was 20.1% (inactive). The inhibition [12] was 23.5% (inactive).
With `C#CCN(C)C(C)Cc1ccccc1` (configuration not stated) the cell count [1] was 624, the inhibition [1] was -1.1% (inactive) and the inhibition of aggregation [2] was 13.6% (inactive). For the same compound, the nuclei count [2] was 96.7%, the inhibition [3] was -90.1% (inactive) and the nuclei count [3] was 124%. For the same compound, the z-score [4, 13] was -0.521, the z-score [4, 14] was 1.36 and the z-score [4, 15] was 0.296. The inhibition [5] was 8% (inactive), the fluorescence slope [6] was -0.447 (inactive) and the NADPH fluorescence slope [7] was -7.1e-05 (inactive). The slope [8] was 0.00486 (inactive), the outcome [9] was “inactive” and the inhibition [10] was 10.4% (inactive). The inhibition [11] was 16.5% (inactive) and the inhibition [12] was 40.6% (inactive).
In the case of `CC(NC(C)(C)C)C(=O)c1cccc(Cl)c1` (configuration not stated), the cell count [1] is reported as 651, the inhibition [1] is reported as -1.3% (inactive) and the inhibition of aggregation [2] is reported as 4% (inactive). For the same compound, the nuclei count [2] was 102%, the inhibition [3] was -75.7% (inactive) and the nuclei count [3] was 132%. For the same compound, the z-score [4, 13] was -0.59, the z-score [4, 14] was 0.546 and the z-score [4, 15] was -0.888. The inhibition [5] was 12.4% (inactive), the fluorescence slope [6] was -0.447 (inactive) and the NADPH fluorescence slope [7] was -3.7e-05 (inactive). The slope [8] was 0.00462 (inactive), the outcome [9] was “inactive” and the inhibition [10] was -4.32% (inactive) and 13.4% (inactive). For the same compound, the inhibition [11] was 11.7% (inactive) and the inhibition [12] was 29.6% (inactive).
In the case of `C[N+]1(C)[C@@H]2CC(OC(=O)[C@H](CO)c3ccccc3)C[C@H]1[C@@H]1O[C@@H]12` (some centres not stated), the cell count [1] is reported as 542, the inhibition [1] is reported as -16.3% (inactive) and the inhibition of aggregation [2] is reported as 19% (inactive). For the same compound, the nuclei count [2] was 107%, the inhibition [3] was -56.7% (inactive) and the nuclei count [3] was 129%. It also gave a z-score [4, 13] of -0.698, a z-score [4, 14] of -0.0087 and a z-score [4, 15] of -0.0821. For the same compound, the inhibition [5] was -0.493% (inactive), the fluorescence slope [6] was -0.433 (inactive) and the NADPH fluorescence slope [7] was 2.1e-05 (inactive). The slope [8] was 0.0054 (inactive), the outcome [9] was “inactive” and the inhibition [10] was 9.4% (inactive). The inhibition [11] was -2.08% (inactive) and the inhibition [12] was 22.3% (inactive).
In the case of `NCC(CC(=O)O)c1ccc(Cl)cc1` (configuration not stated), the cell count [1] is reported as 601, the inhibition [1] is reported as -13.8% (inactive) and the inhibition of aggregation [2] is reported as -0.4% (inactive). The nuclei count [2] was 95.6%, the inhibition [3] was -102% (inactive) and the nuclei count [3] was 112%. For the same compound, the z-score [4, 13] was -0.759, the z-score [4, 14] was 1.88 and the z-score [4, 15] was 0.491. The inhibition [5] was 9.37% (inactive), the fluorescence slope [6] was -0.448 (inactive) and the NADPH fluorescence slope [7] was -4.9e-05 (inactive). The slope [8] was 0.00441 (inactive), the outcome [9] was “inactive” and the inhibition [10] was -1.51% (inactive) and 3.49% (inactive). For the same compound, the inhibition [11] was 13.4% (inactive) and the inhibition [12] was 26.4% (inactive).
For `C[N+]1(C)CCc2cc3c(cc2[C@H]1[C@@H]1OC(=O)c2c1ccc1c2OCO1)OCO3`, the cell count [1] was 633, the inhibition [1] was 1.1% (inactive) and the inhibition of aggregation [2] was -10.4% (inactive). For the same compound, the nuclei count [2] was 110%, the inhibition [3] was -58% (inactive) and the nuclei count [3] was 109%. For the same compound, the z-score [4, 13] was 0.571, the z-score [4, 14] was -0.122 and the z-score [4, 15] was -0.447. The inhibition [5] was 19.2% (inactive), the fluorescence slope [6] was -0.486 (inactive) and the NADPH fluorescence slope [7] was -3.8e-05 (inactive). The slope [8] was 0.00504 (inactive), the inhibition [10] was 6.58% (inactive) and 16.9% (inactive) and the inhibition [11] was 12.6% (inactive). The inhibition [12] was 45.3% (inactive).
In the case of `c1ccc2c3c([nH]c2c1)CNCC3`, the cell count [1] is reported as 485, the inhibition [1] is reported as -1.2% (inactive) and the inhibition of aggregation [2] is reported as 3.2% (inactive). For the same compound, the nuclei count [2] was 92.7%, the inhibition [3] was -84.5% (inactive) and the nuclei count [3] was 114%. For the same compound, the z-score [4, 13] was 0.136, the z-score [4, 14] was -0.573 and the z-score [4, 15] was -0.521. For the same compound, the inhibition [5] was 23.4% (inactive), the fluorescence slope [6] was -0.459 (inactive) and the NADPH fluorescence slope [7] was -6.4e-05 (inactive). For the same compound, the slope [8] was 0.00455 (inactive), the inhibition [10] was 24.5% (inactive) and the inhibition [11] was 4.35% (inactive). For the same compound, the inhibition [12] was 51.6% (active).
With `O=c1c2ccccc2[se]n1-c1ccccc1` the cell count [1] was 504, the inhibition [1] was -10.8% (inactive) and the inhibition of aggregation [2] was 7.2% (inactive). The nuclei count [2] was 84.9%, the inhibition [3] was -42.3% (inactive) and the nuclei count [3] was 117%. The z-score [4, 13] was 1, the z-score [4, 14] was 0.0235 and the z-score [4, 15] was -0.954. The inhibition [5] was 7.39% (inactive), the fluorescence slope [6] was -0.437 (inactive) and the NADPH fluorescence slope [7] was -0.000217 (active). For the same compound, the slope [8] was 0.00458 (inactive), the outcome [9] was “inactive” and the inhibition [10] was 6.32% (inactive) and 27.8% (inactive). For the same compound, the inhibition [11] was 0.283% (inactive) and the inhibition [12] was 12.7% (inactive).
